# Test results reported in PubChem BioAssay (Tox21).
# Records with an inconclusive call do not appear. Values without a mark were called inactive. The source made the active and inactive calls. Calls follow the shape of the dose curve; as a rule, active = well fitted cell-killing curve with a large enough effect in the repeat runs; inconclusive = weak or mixed curves, or effect the other way; inactive = no such curve, though single readings can be large or run the other way.
# Test: qHTS assay to identify small molecule antagonists of the vitamin D receptor (VDR) signaling pathway - cell viability counter screen (AID 743225); also: nearly all actives have a fitted effect of over 50% in size
# Settings: VDR-bla HEK293T viability, CellTiter-Glo luminescence, 16 h; series mostly up to 61 µM; viability change, negative = cytotoxic: at the top concentration
# Description: U.S. Tox21 Program National Center for Advancing Translational Sciences [NCATS] NIH Chemical Genomics Center [NCGC] U.S. Environmental Protection Agency [EPA] National Institutes of Environmental Health Sciences [NIEHS] National Toxicology Program [NTP] U.S. Food and Drug Administration [FDA] Tox21 Assay Overview: The vitamin D receptor (VDR), a member of nuclear hormone receptor superfamily, plays a critical role in calcium homeostasis and bone metabolism. It is also involved in cell differentiation and growth, and thrombogenicity. To identify the compounds that inhibit VDR signaling, the VDR-UAS-bla HEK 293T cell line (Invitrogen, Carlsbad, CA, USA) containing a beta-lactamase reporter gene under the control of an upstream activator sequence (UAS) was used to screen the Tox21 10K compound library. The cytotoxicity of the Tox21 compound library against the VDR-bla cell line was tested in parallel by measuring the cell viability using CellTiter-Glo assay (Promega, Madison, WI) in the same wells.
# Tox21 Assay Protocol Summary: VDR-bla cells were dispensed at 2,000 cells/5 uL of assay medium per well into black wall/clear-bottom 1536-well plates using a Multidrop Combi (Thermo Fisher Scientific, Waltham, MA) dispenser. After the assay plates were incubated at a 37C and 5% CO2 for 4 h, 23 nL of compounds dissolved in DMSO, positive controls or DMSO only was transferred to the assay plate by a Pintool station (Kalypsys, San Diego, CA), followed by addition of 1 uL of 1-alpha, 25-Dihydroxy Vitamin D3 (3 nM, final concentration in the wells) using a Bioraptr Flying Reagent Dispenser (FRD) workstation (Beckman Coulter, Indianapolis, IN). The plates were incubated at 37C and 5% CO2 for 16 h, and then 1 uL of LiveBLAzerTM B/G FRET substrate was added using a Bioraptr FRD. The plates were incubated at room temperature for 2 h and fluorescence intensity was measured by an Envision plate reader (PerkinElmer, Shelton, CT). For cell viability readout that measures cytotoxicity, 3 ul/well of CellTiter-Glo reagent was added into the assay plates using a Bioraptr FRD. After 30 min incubation at room temperature, the luminescence intensity in the plates was measured using a ViewLux plate reader (PerkinElmer).
# % is scaled to controls: 0 for no effect and ±100 for the full control effect; potency is read from the fitted curve at half-maximal effect.
Compound,"viability change, negative = cytotoxic",Potency
c1ccc(CSCc2ccccc2)cc1,-6.42%,
N#CC1(c2ccc(F)cc2)CCC(=O)CC1,3.27%,
O=c1cccccc1O,8.01% [at 78.8 µM],
Cc1[nH]cnc1C[C@H]1CCc2c(C)c3ccccc3n2C1=O,0.712%,
CC(C)OC(=O)c1cc2c(OCC(O)CNC(C)(C)C)cccc2[nH]1 (stereo not given),0.199%,
CC(C)(C)c1ccc(C(=O)O)cc1,-1.72%,
C1CCCC1,6.45%,
CCC1=C[C@@H]2CN(C1)Cc1c([nH]c3ccccc13)[C@@](C(=O)OC)(c1cc3c(cc1OC)N(C)[C@H]1[C@@](O)(C(=O)OC)[C@H](OC(C)=O)[C@]4(CC)C=CCN5CC[C@]31[C@@H]54)C2,-8.7%,
Nc1nc2ccccc2n1Cc1ccc(F)cc1,-29.6%,
CC1=C(C(=O)OC(C)C)C(c2cccc([N+](=O)[O-])c2)C(C(=O)OC2CN(C(c3ccccc3)c3ccccc3)C2)=C(N)N1 (stereo not given),,16.9 µM (active)
O=C(Oc1cccc2cccnc12)c1ccccc1,-5.07%,
Clc1ccc2cc3ccccc3cc2c1,-19.1%,
CC(=O)N1CCN(c2ccc(OC[C@H]3CO[C@](Cn4ccnc4)(c4ccc(Cl)cc4Cl)O3)cc2)CC1,,38.9 µM (active)
O=C(NOCC1CC1)c1ccc(F)c(F)c1Nc1ccc(I)cc1Cl,-14.4%,
O=c1cc(-c2ccc(O)cc2)oc2cc(O)cc(O)c12,1.07% [at 78.8 µM],
COc1cc(-c2ccc(N=C=O)c(OC)c2)ccc1N=C=O,-13.7%,
CSc1cnc(C)cn1,1.8% [at 78.8 µM],
CC(C)CCCCCCCCCCCCCCC(=O)O,22.8%,
Cn1cc(C(=O)[C@@H]2CCc3nc[nH]c3C2)c2ccccc21,0.484%,
CN1CCN(CCC(=O)N2c3ccccc3Sc3ccc(C(F)(F)F)cc32)CC1,,12 µM (active)

Compound,"viability change, negative = cytotoxic",Potency
C/C=C(\C)C(=O)OCc1ccccc1,-18.5%,
CCc1cc(SCc2sc(-c3ccc(C(F)(F)F)cc3)nc2CN2CCN(c3ccc(OC)cc3)CC2)ccc1OCC(=O)O,,7.76 µM (active)
CC(C)n1nc(-c2cc3cc(O)ccc3[nH]2)c2c(N)ncnc21,-28.2%,
Cc1cccc(N(C)C(=S)Oc2ccc3c(c2)C2CCC3C2)c1 (stereo not given),-34.3%,
Cc1c(C)c2c(c(C)c1O)CCC(C)(COc1ccc(CC3SC(=O)NC3=O)cc1)O2 (stereo not given),2.37%,
Cc1cc(N)c(S(=O)(=O)O)cc1Cl,-23.9% [at 78.8 µM],
CCCCN(CCCC)C(=O)N(CCCC)CCCC,3.56%,
CCCCCCCCNC(C)C(O)c1ccc(SC(C)C)cc1 (stereo not given),,9.52 µM (active)
O=C(c1ccc(O)cc1O)c1ccc(O)cc1O,,inactive
CCCCCCCCn1sc(Cl)c(Cl)c1=O,,6.92 µM (active)
Cc1nc(-c2ccc3c(c2)CCN(CCC2CCC(NC(=O)/C=C/c4ccc(F)cc4)CC2)CC3)no1 (stereo not given),-28.3% [at 28.5 µM],
CN(C/C=C/C#CC(C)(C)C)Cc1cccc2ccccc12,-9.27%,
CO[Si](CCCNc1ccccc1)(OC)OC,0.711%,
Clc1ccc2nsnc2c1NC1=NCCN1,2.18%,
N=C1N=C(N)c2ccccc21,-17.6%,
CCCCCCCCCCCCCCCS(=O)(=O)Oc1ccccc1,-11.3%,
C=C(C)C(=O)OCC(O)COc1ccc(C(C)(C)c2ccc(OCC(O)COC(=O)C(=C)C)cc2)cc1 (stereo not given),,19.5 µM (active)
CCN(C(=O)c1cc(C)cc(OC[C@H](C)Nc2ccncc2)c1)C(C)C,10.8%,
CCCCCCCCCOC(=O)c1ccc(O)cc1,,24.2 µM (active)
COc1cccc2c1C(=O)c1c(O)c3c(c(O)c1C2=O)C[C@@](O)(C(=O)CO)C[C@@H]3O[C@H]1C[C@H](N)[C@H](O[C@@H]2CCCCO2)[C@H](C)O1,-28.5%,
